This is part of a sample that, as a whole, favours compounds with a hit. Of some 83,000 tested, about 20% had one in any assay.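 Percent growth is the endpoint: 0 to 100 indicates growth inhibition (40 means 60% inhibition), 0 means no net growth, and negative values indicate cell death.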 A number with no mark means an inactive call. Calls of active or inactive are those of the source. Rule for the calls: active = growth percent below 10; inactive = the rest.
What follows are molecules tested on DU-145 prostate (assay: NCI-60 one-dose screen, 48 h (100 = growth as untreated, 0 = no growth, -100 = all killed)). Conditions: 10 µM unless noted.

Compound | growth
CCC(CC)N1C(=O)/C(=c2\sc3n(c2=O)NC2C(N=3)N(CC)C(=O)N2CC)c2ccccc21 (stereo not drawn) | 52%
CN1CCN(c2ccc(/C=N/Nc3nc4ccccc4c(=O)n3-c3ccccc3)cc2)CC1 | 109%
CC1=NC2=NC(=O)/C(=C3/N=C(C)C=C(c4ccccc4)N3N)NN2C(c2ccccc2)=C1 | 105%
Nc1ncc(-c2ccc3ncnc(N4CCc5cc(F)c(F)cc54)c3c2)cn1 | 26%
COc1ccc(Oc2ccc(/C=N/NC(=O)CSc3nc4ccccc4c(=O)n3-c3ccc(Cl)cc3)cc2)cc1 | 49.2%
COc1ccc2c(c1)Oc1nc(N)c(C#N)c(N)c1C2Sc1ccc(C)cc1 (stereo not drawn) | -50% (active)
CC(=O)C1=C(C)NC(NN)=NC1c1cccc(Cl)c1 (stereo not drawn) | 114%
O=C(NNc1nc2cc(F)ccc2n2c(CO)ccc12)c1cnccn1 | 22.7%
NC(N)=Nc1ccc(Oc2cccc(NC(N)=Nc3ccc(Br)cc3)c2)cn1 | 80.4%
CCOC(=O)C1=NNC(c2ccc(Cl)cc2)C1C(=O)N1C(=S)NC(=O)C1CC(C)C (stereo not drawn) | 107%
CC/C(=C/c1c(O)cccc1OC)c1ccc2c(OC)cccc2[o+]1 | 112%
Cn1ccnc1C(=O)/C=C/c1ccc(CNC(=O)c2ccc(Cl)cc2)cc1 | 10.2%
COc1c(N2CC3CCCNC3C2)c(F)cc2c(=O)c(C(=O)N/N=C/c3ccc(F)cc3)cn(C3CC3)c12 (stereo not drawn) | 102%
CN(C)CCNC(=O)c1ccc(-c2nc3ccc4[nH]ncc4c3c3c2CCC3)cc1 | 5.47% (active)
C=C(C=O)[C@@H]1CC[C@]2(COC(C)=O)CC[C@]3(C)C(CC[C@@H]4[C@@]5(C)CC[C@H](OC(C)=O)C(C)(C)[C@@H]5CC[C@]43C)[C@@H]12 (stereo partly drawn) | -53% (active)
COc1c(N2CC3CCCNC3C2)c(F)cc2c(=O)c(C(=O)N/N=C/c3c[nH]c4ccccc34)cn(C3CC3)c12 (stereo not drawn) | 104%
COc1cc(C2N=C(NNc3ccccc3)NC(C)=C2C(C)=O)ccc1O (stereo not drawn) | 108%
CCCCCc1ccc(S(=O)(=O)Nc2cccc(-c3csc(NC(=O)CNCCN(C)C)n3)c2)cc1 | 84.8%
CCCCCc1ccc(S(=O)(=O)Nc2cccc(-c3csc(NC(=O)CCCCCN4CCN(CCO)CC4)n3)c2)cc1 | 83%

Compound | growth
CS(=O)(=O)Nc1cc(-c2ccc3ncc(C#N)c(NCc4ccccc4O)c3c2)cnc1Cl | 19.2%
CC(=O)N1C(=S)NC(=O)C1CC(C)C (stereo not drawn) | 110%
COc1cc(/C=C2\C(=O)Nc3ccccc32)ccc1OCc1ccc(Cl)cc1 | 98.7%
COc1cc2oc(-c3cccc(NC(=O)c4cc(N)ccc4Cl)c3)cc(=O)c2c(OC)c1OC | 99.7%
COc1ccc(Cn2cc3c(c2-c2cc(OC)c(OC)c(OC)c2)CCc2c(CN4CCCC4)noc2-3)cc1 | 22.7%
CCCCCc1ccc(S(=O)(=O)Nc2cccc(-c3csc(NCCN4CCN(C)CC4)n3)c2)cc1 | 74.3%
CCC1=Cc2cc(OC)ccc2OC12C=Cc1cc(OC)ccc1O2 (stereo not drawn) | 19.9%
CCCCCc1ccc(S(=O)(=O)Nc2cccc(-c3csc(NC(=O)CCCCCN4CCN(C)CC4)n3)c2)cc1 | 63.5%
N#Cc1cnc2ccc(-c3cnc4[nH]ncc4c3)cc2c1N1CCc2cc(F)c(Cl)cc21 | 7.85% (active)
CC(C)C[C@@H]1N[C@@]2(C(=O)Nc3ccccc32)[C@@H](c2ccc(F)cc2)[C@@H]1C(=O)c1ccc(O)cc1 | 102%
O=C(NNc1nc2cc(F)cc(F)c2n2cccc12)c1cnccn1 | 22.4%
O=C(NNc1nc2cc(F)c(F)cc2n2cccc12)c1cnccn1 | 32.7%
O=C(CNc1nc(-c2cccc([N+](=O)[O-])c2)cs1)Nc1cccc([N+](=O)[O-])c1 | -6.15% (active)
CC(Nc1c(C#N)cnc2ccc(-c3cnc(N)nc3)cc12)c1ccccc1 (stereo not drawn) | 17.3%
C=CCn1c(SCC(=O)Nc2ccc(C(=O)/C=C/c3ccc(Cl)cc3)cc2)nnc1-c1c[nH]c2ccccc12 | 90.6%
CCCCCc1ccc(S(=O)(=O)Nc2cccc(-c3csc(NC(=O)CN4CCN(C)CC4)n3)c2)cc1 | 82.4%
O=C(NCc1ncc[nH]1)c1ccc(-c2nc3ccc4[nH]ncc4c3c3c2CCCC3)cc1 | 21.6%
Cc1c(Cl)cccc1S(=O)(=O)Nc1ccc2c(c1)C(=O)N(C1CCC(=O)NC1=O)C2=O (stereo not drawn) | 108%
COC(=O)C1(C)CCC[C@]2(C)[C@H]3C[C@H]4C(C(C)C)=C[C@]3(CC[C@@H]12)[C@H]1[C@@H]4[C@@H](OC(=O)c2ccco2)CC[C@@H]1OC(=O)c1ccco1 (stereo partly drawn) | 113%

Source: PubChem BioAssay (NCI)
